# From PubChem BioAssay (NCI)
# The panel holds about 79,000 compounds, 15% with a hit somewhere; the sample as a whole holds those more often. A number with no mark means an inactive call. Active and inactive are the calls of the source. Rule as the data show it: active = growth inhibition above about 70%; inactive = the rest.
# Assay: NCI Yeast Anticancer Drug Screen. Data for the sgs1 strain (AID 173);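 also: 0% = growth of vehicle-only control cultures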
# Conditions: S. cerevisiae sgs1 mutant, active compounds read high
# Protocol: Growth inhibition of yeast strains with defined genetic alterations is measured as a screen for potential anti-cancer activity. Selected strains with alterations in DNA damage repair or cell cycle control were exposed to compounds and growth inhibition was measured relative to vehicle treated controls. The strain used in this assay is sgs1
SMILES,growth inhibition (at 1.2 µM),growth inhibition (at 3.7 µM),growth inhibition (at 11.0 µM),growth inhibition (at 33.0 µM),growth inhibition (at 100.0 µM)
COc1ccc(C2c3cc4c(cc3OC(C)(O)C2C)OCO4)c(OC)c1 (stereo not given),2%,2%,4%,18%,98% (active)
NC(=O)NN=C(CS)CS,0%,5%,18%,49%,89% (active)
O=CC=C(c1ccccc1)c1ccccc1,-3%,4%,11%,43%,99% (active)
O=Cc1cccc2ccc3ccccc3c12,-1%,-2%,4%,57%,99% (active)
CN(C)c1ccc(C(C#N)=C(C#N)C#N)cc1,-1%,-3%,-3%,-2%,44%
N#CSc1ccc(S(N)(=O)=O)cc1,-68%,-67%,-21%,9%,65%
O=C(NCCCCNCCCNC(=O)c1cc(-c2ccccc2)nc2ccccc12)c1cc(-c2ccccc2)nc2ccccc12,0%,0%,1%,33%,93% (active)
Oc1ccc2ccccc2c1C(c1ccc(Cl)cc1)c1c(O)ccc2ccccc12,-29%,-39%,-25%,38%,88% (active)
